We go through 34 compounds from PubChem BioAssay (NCI).

The panel holds about 83,000 compounds, 20% with a hit somewhere; the sample as a whole holds those more often.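 Single-concentration screen, 48 h exposure, 96-well plates. Endpoint: percent growth. Below 10 = active.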 Unmarked numbers belong to inactive results. Activity calls are given as the source filed them.

In this assay the test system is HS 578T breast. Briefly: NCI-60 one-dose screen, 48 h (100 = growth as untreated, 0 = no growth, -100 = all killed). The note with it: 10 µM unless noted.
Turning to `CCn1cc(C(=O)O)c(=O)c2cc(F)c(N3CCN(CC(=O)Nc4ccccc4)C(C)C3)c(F)c21` (centres undefined), the growth is 91.1%.
Regarding `c1cc(OCCN2CCCCC2)ccc1CNc1ccc2nc(CCC3CCCCC3)[nH]c2c1`, the growth is 45.8%.
`COC1C(O)CC(OC2CC(OC3CC(O[C@@H]4C(=O)c5c(cc6cc(OC7CC(OC8CC(O)C(O)C(C)O8)C(O)C(C)O7)c(C)c(O)c6c5O)CC4[C@H](OC)C(=O)C(C)=O)OC(C)C3O)OC(C)C2O)OC1C` (some centres undefined): the growth was 10.8%.
For `Cc1ccc(OCCOCCOCCOc2ccc(C)n(O)c2=S)c(=S)n1O`, the growth is 56.3%.
With `Cn1cc(-c2csc(-c3cn(CCCN4CCOCC4)c4ccc(F)cc34)n2)c2cccnc21`, the growth was 46.6%.
Consider `O=C1c2cccnc2C(=O)c2c1c(C(=O)OCCc1ccccn1)c1ccccn21`, for which the growth is -28.6% (active).
Regarding `C#CCOc1cccc(Nc2ncnc3c2ncn3C2CCN(C(=O)CCl)C2)c1` (centres undefined), the growth is 14%.
With `O=C(Cn1nc(-c2cccc3ccccc23)ccc1=O)NCc1cccc(Cl)c1`, the growth is 61.6% [50 µM].
`CC1(C)CC[C@]23CC[C@]4(C)[C@H](CC[C@@H]5[C@@]6(C)C/C(=C/O)C(=O)C(C)(C)[C@@H]6CC[C@]54C)[C@H]2[C@H]1OC3`: the growth is 111%.
The value for `Clc1ccc(-c2cc(-c3ccccc3)nc(N3CCN(CCCNc4ccnc5cc(Cl)ccc45)CC3)n2)cc1` was -17.9% (active).
The value for `Nc1nc(C(=O)N/N=C/c2ccc(F)cc2)nn1-c1ccc(S(N)(=O)=O)cc1` was 101%; that for `CN(C)c1ccc(CNCCO)cc1` was 96%; that for `Nc1c(Br)cc2c(c1Br)Cc1cc([N+](=O)[O-])ccc1-2` was 104%.
As to `COC(=O)Cn1c2c(c3c(OC)cccc31)C(=O)c1ccccc1-2`, the growth is 97.2%.
With `O=C(/C=C/c1ccccc1)c1ccc(-n2cc(CN3CCN(c4cc5c(cc4F)c(=O)c(C(=O)O)cn5C4CC4)CC3)nn2)cc1`, the growth was 67.4%.
For the compound `Cc1cc2oc(/C=C/c3ccccc3)cc(=O)c2c(C)c1Cl`, the growth is 119%.
The value for `Cc1nc(N/N=C/c2cn(-c3ccccc3)nc2-c2cc3ccccc3oc2=O)sc1N=Nc1ccccc1` was 90.2%; that for `Oc1c(CN2CCC(N3CCOCC3)CC2)cc(Cc2cc(CN3CCC(N4CCOCC4)CC3)c(O)c3ncccc23)c2cccnc12` was 58.9%; that for `N#Cc1nn(-c2cc(=O)[nH]c3ccc(Br)cc23)c(N)c1C#N` was 88.6%.
In the case of `CCCCO[C@@H]1C=C2[C@H]3CC(C)(C)C(=O)C[C@]3(C(=O)O[C@@H]3O[C@H](CO[C@@H]4O[C@H](CO)[C@@H](OC5OC(C)C(O)C(O)C5O)[C@H](O)[C@H]4O)[C@@H](O)[C@H](O)[C@H]3O)CC[C@@]2(C)[C@]2(C)CC[C@H]3C(C)(C)C(=O)CC[C@]3(C)[C@@H]12` (some centres undefined), the growth is 85.4%.
As for `CC(=O)c1c(Nc2cccc(F)c2)[nH]c2c(Cl)cc(Cl)c(Cl)c2c1=O`, the growth was 4.68% (active).
As to `O=c1cc(CP(=O)(O)O)c2cc(O)c(-c3ccccc3)cc2o1`, the growth is 101%.
As to `CC(=O)c1sc(-c2ccc(F)cc2)cc1O`, the growth was 117%.
The value for `CC(=O)c1ccc(-n2cc(CN3CCN(c4cc5c(cc4F)c(=O)c(C(=O)O)cn5C4CC4)CC3)nn2)cc1` was 80.6%; that for `COc1ccc(CN2C(=O)OC(C)(COC(C)=O)C2=O)cc1` (centres undefined) was 108%; that for `O=C1CCCC1[n+]1ccccc1` (centres undefined) was 114%.
Turning to `CN(C)CCC(=O)C1CC1`, the growth is 111%.
On to `Nc1ccc(-c2ccncc2)cc1NC(=O)N1CCCC1`, for which the growth was 93.7%.
Turning to `O=c1oc2c(cnc3ccccc32)cc1-c1cccc(Cl)c1`, the growth was 105%.
As for `C/C(=C(\c1ccc(OCCN2CCCCCC2)cc1)c1ccc(OC(=O)c2ccccc2)cc1)c1ccc(Cl)cc1`, the growth is 42%.
For the compound `Nc1cccc(-c2ccc(COc3ccc(CC4SC(=O)NC4=O)cc3)cc2)c1` (centres undefined), the growth was 59.8%.
`C=C(C)[C@@H]1CC[C@]2(COC3CCCCO3)CC[C@]3(C)[C@H](CC[C@@H]4[C@@]5(C)C=C(C=O)C(=O)C(C)(C)[C@@H]5CC[C@]43C)[C@@H]12` (some centres undefined): the growth was -24.3% (active).
For the compound `O=C1CCCCN1c1ccc(C2=NCCCN2)cc1`, the growth is 73.2%.
The value for `Cc1cc(=O)oc2cc(Oc3nc(Br)cn4c(Br)cnc34)ccc12` was 69.9%.
